PAFAH1B3 FP inh – blocks human PAF acetylhydrolase 1B catalytic subunit 3. inhibition, % at 3.39 µM. AID 492972. Q15102. 340,000 compounds, 0.28% hits. recombinant PAFAH1B3, FP-rhodamine probe, fluorescence polarization;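 active = inhibition above the screen-wide average of all tested compounds plus 3 SD, cut at about 25% in these data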
PAFAH1B2 FP inh – PAFAH1B2 (human) inhibition; P68402; recombinant PAFAH1B2, FP-rhodamine activity probe, fluorescence polarization; inhibition, % at 3.39 µM; 340,000 compounds, 1.2% hits;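 active = inhibition above the mean of all tested compounds plus 3 SD, cut at about 24% in these data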
PP1 inh – PP1-alpha (human) inhibition in PP5 counter-screen; P62136; purified PP1alpha, OMFP fluorescence; inhibition, % at 6.7 µM; 320,000 compounds, 0.9% hits; AID 2235;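 active = inhibition above the mean inhibition of all tested compounds plus 3 SD, computed separately for each screening campaign, cut at about 15% in these data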
pPAFAH inh – inhibitors of human plasma PAF acetylhydrolase (pPAFAH); Q13093; 330,000 compounds, 1.5% hits; inhibition, % at 3.39 µM; recombinant pPAFAH, FP-rhodamine probe fluorescence polarization; AID 463082;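 active = inhibition above the mean inhibition across the screen plus 3 SD, cut at about 25% in these data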;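 also: inhibitors block binding of the rhodamine activity-based probe so polarization drops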
PP5 inh – PP5 (human) phosphatase inhibition; 320,000 compounds, 0.18% hits; purified PP5c, OMFP substrate fluorescence; AID 1987; inhibition, % at 6.7 µM; P53041;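 active = inhibition above the campaign's mean inhibition across all tested compounds plus 3 SD, cut at about 9.5% in these data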
Target sequence (P53041 whole entry, looked up): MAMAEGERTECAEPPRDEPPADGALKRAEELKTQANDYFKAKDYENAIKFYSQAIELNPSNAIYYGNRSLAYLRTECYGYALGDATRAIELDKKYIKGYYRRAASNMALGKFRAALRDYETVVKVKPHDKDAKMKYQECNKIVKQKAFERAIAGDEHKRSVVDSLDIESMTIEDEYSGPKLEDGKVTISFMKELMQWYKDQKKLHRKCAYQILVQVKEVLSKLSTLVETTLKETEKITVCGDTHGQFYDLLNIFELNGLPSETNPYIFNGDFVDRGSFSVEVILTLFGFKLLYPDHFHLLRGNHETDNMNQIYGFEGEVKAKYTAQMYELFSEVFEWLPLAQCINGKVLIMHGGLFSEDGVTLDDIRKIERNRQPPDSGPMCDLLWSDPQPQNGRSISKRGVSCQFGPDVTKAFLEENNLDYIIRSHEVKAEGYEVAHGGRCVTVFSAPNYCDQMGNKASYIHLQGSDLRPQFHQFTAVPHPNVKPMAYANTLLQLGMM
PAFAH2 inh – PAFAH2 (human) inhibition; Q99487; recombinant PAFAH2, FP-rhodamine activity probe, fluorescence polarization; inhibition, % at 3.39 µM; 340,000 compounds, 0.99% hits; AID 492956;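 active = inhibition above the mean over all tested compounds plus 3 SD, cut at about 30% in these data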;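 also: inhibitors block probe labeling of enzyme so polarization drops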
Each line names hits and unclear results; the compound was inactive in the other large screens. A selection: hits, their analogues and other compounds. The true share with any hit is near 3.4%.

O=C(CSc1n[nH]c(-c2ccncc2)n1)Nc1ccc(F)cc1	none
S=C(NC1CC1)NC1CCCc2ccccc21 (configuration not stated)	none
O=C1OC2(CCCCC2)OC(=O)C1=CNc1nccs1	none
CSc1n[nH]c2nc3c(c(=O)n12)C1(CCCCC1)Cc1ccccc1-3	PAFAH1B2 FP inh 91.4, PAFAH2 inh 44.5
COc1ccc(-c2c(=O)n(OCc3nc4ccccc4[nH]3)c3ccccc3[n+]2[O-])cc1	none
CC(=O)OCc1c(C(F)(F)F)nn(C)c1SCc1ccc(Cl)cc1	PAFAH1B2 FP inh 29.5
Cc1ccc(C(=O)O)cc1-c1ccc(/C=C2/NC(=O)N(c3ccccc3)C2=O)o1	pPAFAH inh 29
O=C(COC(=O)CCC1CCCC1)Nc1ccc(F)cc1	pPAFAH inh 31.7
CCOc1ccc(Nc2nc(Cc3nnc(SCC(=O)O)o3)cs2)cc1	pPAFAH inh 28
Cc1cc(C(=O)Nc2ccc(Cl)c(S(=O)(=O)N3CCOCC3)c2)c2ccccc2n1	none
CN(C(=O)COC(=O)C(C)(C)Oc1ccc(Cl)cc1)c1c(N)n(Cc2ccccc2)c(=O)[nH]c1=O	pPAFAH inh 29
NS(=O)(=O)c1cccc(NC(=O)COC(=O)CCSc2ccccc2)c1	pPAFAH inh 25
O=C(Cc1ccccn1)c1ccc(Cl)cc1	none
CCCCC(CC)CO (configuration not stated)	none (no result: PP1 inh, PP5 inh)
CC(C)CN(CC(C)C)c1nn[nH]n1	none (no result: PP1 inh, pPAFAH inh, PP5 inh)
NC(=O)C1(Nc2ccc(Cl)cc2)CCCC1	none (no result: PP1 inh, pPAFAH inh, PP5 inh)
O=C(OCc1c(Cl)cccc1Cl)c1cccnc1	pPAFAH inh 33
CCn1c(CNC(=O)COc2ccc(C(C)C)cc2)nnc1SCC(=O)Nc1ccccc1C(C)C	pPAFAH inh 30
COc1ccc(S(=O)(=O)/N=C2/NC(=O)/C(=C/c3ccco3)S2)cc1	pPAFAH inh 32
Cc1ccc(CNS(=O)(=O)c2ccc3c(c2)OCCO3)cc1	PAFAH1B2 FP inh 26.9
CC1CCN(C(=O)COC(=O)Cc2ccc(Br)cc2)CC1	pPAFAH inh 29
Cn1cnc(S(=O)(=O)Nc2ccc(OC(F)(F)F)cc2)c1	none
O=C(N/N=C/c1ccoc1)c1cc(Br)ccc1O	pPAFAH inh 33
COc1ccc(NC(=O)c2ccccc2NS(=O)(=O)c2ccc(C)cc2)c([N+](=O)[O-])c1	none
Cc1ccc(C)c(SCC(=O)OCC(=O)Nc2ccc(S(=O)(=O)N3CCOCC3)cc2)c1	pPAFAH inh 26
O=C(N/N=C/c1ccccc1)c1ccc(CN2C(=O)c3cccc4cccc2c34)cc1	none
CC(C)CNC(=O)COC(=O)c1ccc2c(c1)C(=O)N(Cc1ccco1)C2=O	pPAFAH inh 27
O=C(CCS(=O)(=O)c1ccc2c(c1)NC(=O)CS2)NCCc1ccccc1	none
COc1ccc(Cl)cc1-n1c(=S)sc2c(=O)[nH]c(SCC(=O)C(C)(C)C)nc21	PP1 inh 16.8
NNC(=O)c1c[nH]c2ccc(OCc3ccccc3)cc12	none
N#CCCN(C(=S)NC(=O)c1cccs1)c1ccccc1F	none (no result: PP1 inh, pPAFAH inh, PP5 inh)
O=C(COC(=O)Cc1ccsc1)NNC(=O)c1ccccc1	pPAFAH inh 26 (no result: PP1 inh, PP5 inh)
O=C1C=CC(=O)c2c(O)c(N3CCN(CCO)CC3)c(Cl)c(O)c21	PAFAH1B3 FP inh 50, PAFAH1B2 FP inh 28, PAFAH2 inh 41 (no result: PP1 inh, pPAFAH inh, PP5 inh)
C[C@@H]1CN([C@H](C)CO)C(=O)c2cc(NS(=O)(=O)c3cn(C)cn3)ccc2O[C@H]1CN(C)C(=O)Nc1ccccc1	none (no result: PP1 inh, PP5 inh)
COc1ccc(S(=O)(=O)Oc2cccc(C(=S)N3CCOCC3)c2)cc1	PAFAH1B2 FP inh 26
Cc1cc(NS(=O)(=O)c2ccccc2)ccc1NS(=O)(=O)c1ccccc1	PAFAH1B2 FP inh 28 (no result: PP1 inh, pPAFAH inh, PP5 inh)
COc1cc(/C=C2\SC(=O)N(c3cccc(Cl)c3)C2=O)cc([N+](=O)[O-])c1O	PAFAH2 inh 52 (no result: PP1 inh, pPAFAH inh, PP5 inh)
CC(=O)C1=C(C)NC(SCC(=O)c2ccc(Cl)cc2)=C(C#N)C1c1ccco1 (configuration not stated)	none
O=C(CN(C(=O)CNC(=O)c1cccs1)c1ccc(F)cc1)NC1CCCCC1	none
O/N=C/c1ccccc1Oc1ccc(Cl)cc1	none
O=C(O)c1ccc(NS(=O)(=O)c2ccc(Cl)c(Cl)c2)cc1O	PAFAH1B2 FP inh 33
C=C1C(=O)C23CCC4C(C)(C(=O)OC)CCCC4(C)C2CCC1(O)C3 (configuration not stated)	none (no result: PP1 inh, pPAFAH inh, PP5 inh)
CC(C)N(C(=S)NCc1ccccc1)C(C)C	none
C=CCOn1c(=O)c(-c2ccc(OC)cc2)[n+]([O-])c2ccccc21	pPAFAH inh 33
O=C(COC(=O)/C=C/c1ccc(F)cc1)Nc1ccc(S(=O)(=O)N2CCOCC2)cc1	none (no result: PP1 inh, PP5 inh)
CSCCC(NC(=O)c1ccco1)C(=O)NCCc1ccc(Cl)cc1 (configuration not stated)	PAFAH1B2 FP inh 28 (no result: PP1 inh, PP5 inh)
CC[C@]12c3[nH]c4ccc(OC)cc4c3CCN1C(=O)C(CC(=O)NCCCn1ccnc1)C[C@@H]2C(=O)N1CCN(C(=O)c2ccco2)CC1 (some centres not stated)	none (no result: PP1 inh, PP5 inh)
CCCN1CCN(CCNC(=O)Nc2cc(C)ccc2C)CC1	none
Cc1cnc(CN(C)C(=O)c2ccc3oc(Cc4ccccc4)nc3c2)[nH]1	none
Cc1ccc(SCCC(=O)OCC(=O)Nc2ccc(C(N)=O)cc2)cc1	PAFAH1B2 FP inh 26
Cc1cccnc1NC(=O)CNC(=O)c1sc2ccccc2c1Cl	none
COc1ccc(/C=C2\SC(=S)N(CC(=O)NC3C=CS(=O)(=O)C3)C2=O)cc1 (configuration not stated)	PP1 inh 16
O=C(COC(=O)c1ccc(Cl)c([N+](=O)[O-])c1)Nc1ccccc1OC(F)F	pPAFAH inh 31.9
Cc1ccc(C(=O)CSC2=C(C#N)C(c3ccco3)CC(=O)N2)c(C)c1 (configuration not stated)	pPAFAH inh 28
COC(=O)C(C(=O)OC)[C@@H]1C=C[C@H](C[N+](=O)[O-])N(C(C)=O)C1	none (no result: PP1 inh, pPAFAH inh, PP5 inh)
CCC(=O)Nn1cnc2c(c1=O)C1(CCCCC1)Cc1ccccc1-2	PAFAH1B2 FP inh 33.0
COc1ccc(-n2c(C)cc(-c3csc(N)n3)c2C)cc1	PP1 inh 17
CC(=O)Nc1ccc(S(=O)(=O)N2CCC(NC(C)=O)(c3cccc(F)c3)CC2)cc1	pPAFAH inh 27
CCN(CC)S(=O)(=O)c1ccc2c(c1)nc(SC(C)C(N)=O)n2-c1ccc(OC)cc1 (configuration not stated)	pPAFAH inh 26
Clc1ccc(-c2noc(COc3ccccc3)n2)cc1	none
CC(C)CCNC(=O)CN(Cc1ccccc1)C(=O)CCC(=O)Nc1ccccn1	none
NC(=O)[C@H](Cc1cc2ccccc2s1)NC(=O)[C@@H]1CC2(CC(c3cccc(NC(=O)[C@@H]4CCC(=O)N4)c3)=NO2)CN1C(=O)/C=C/Sc1ccccc1 (some centres not stated)	PP1 inh 17
O=C(NCC(=O)N1CCc2ccccc2C1)c1ccccc1Cl	none (no result: PP1 inh, pPAFAH inh, PP5 inh)

Source: PubChem
